# Compound activity (PubChem)
# The list is not random: actives were taken first. Their share in the collection is about 19%.
# TDP1 cell noCPT: qHTS for Inhibitors of human tyrosyl-DNA phosphodiesterase 1 (TDP1): qHTS in cells in absence of CPT; 420,000 compounds, 15% hits; Potency, µM (series often up to 46.2 µM), hits mostly inhibitors; DT40 Tdp1-/- hTDP1 cells, no CPT, ATP luminescence, 48 h; AID 686978, 2013; note: nearly all actives have a fitted effect of over 55% in size
#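 No-CPT arm: Tdp1-/-;hTDP1 DT40 cells (400/well) plus compounds, incubated ≥48 hr at 37 °C. Readout CellTiter-Glo luminescence.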
# HT1080NT lethal: kills 2HG-producing HT-1080-NT fibrosarcoma cells | HT-1080-NT fibrosarcoma viability, CellTiter-Glo ATP luminescence, 48 h | AID 686970 | Potency, µM (series often up to 46.1 µM), usual class: cytotoxic | 360,000 compounds, 1.6% hits;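 note: NT is the 2HG producing partner of a matched IDH1 knockdown line; nearly all actives have a fitted effect of over 55% in size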
#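 HT-1080-NT; 750 cells/well; 5% FBS RPMI; 48 h compound, 37 degrees C; CellTiter-Glo luminescence; curve fitting and curve-class assignment.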
# KB-3-1 tox: KB-3-1 parental cell cytotoxicity; KB-3-1 viability, CellTiter-Glo ATP luminescence, 72 h; Potency, µM (top dose mostly 46.1 µM), actives largely listed as cytotoxic; 400,000 compounds, 1.4% hits; note: nearly all actives have a fitted effect of over 60% in size
#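 Luminescent ATP read-out (CellTiter-Glo) measures survival of drug-naive KB-3-1 cells after 72 h compound exposure at 37 °C. Titration series was screened from lowest to highest concentration, with DMSO vehicle plates as background controls.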
# KB-V1 MDR tox: KB-V1 MDR subline cytotoxicity | KB-V1 MDR cells viability, CellTiter-Glo, 72 h | Potency, µM (top dose mostly 46.1 µM), usual class: cytotoxic | 400,000 compounds, 3.4% hits; note: nearly all actives have a fitted effect of over 60% in size
#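 Cytotoxicity via CellTiter-Glo luminescence after 72 h compound exposure at 37 degrees C. Cells: drug-selected KB-V1 line, DMEM phenol-red free plus 10% FBS. Compounds tested at multiple concentrations; normalized data fitted to concentration-effect curves.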
# HT1080 IDH1KD tx: toxicity to HT-1080 IDH1 knockdown cells (counter line); HT-1080 IDH1 knockdown viability, ATP luminescence, 48 h; Potency, µM (doses to about 46.1 µM), actives largely listed as cytotoxic; 360,000 compounds, 2% hits; AID 686971
#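 Knockdown cells (IDH1KD HT-1080) received compounds 2 h after plating at 750 cells/well and were kept 48 h at 37 °C in 5% FBS RPMI. A CellTiter-Glo luminescence read gave % activity for curve fitting.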
# DT40 TDP1 CPT: growth inhibition of DT40 Tdp1-/-;hTDP1 cells with camptothecin (screen for TDP1 inhibitors); chicken DT40 Tdp1-/-;hTDP1 cells + 20 nM CPT, ATP luminescence, 48 h; Potency, µM (series often up to 46.2 µM), usual class: inhibitors; 420,000 compounds, 12% hits; AID 686979; note: nearly all actives have a fitted effect of over 55% in size
#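 Chicken DT40 Tdp1-/- cells complemented with human TDP1, 400 cells/well, exposed to compounds plus 20 nM camptothecin for at least 48 h at 37 C; viability read as ATP content by CellTiter-Glo luminescence.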
# A number is an active result; – = inactive; ? = inconclusive; · = no result given. Calls come from the whole dose curve; as a rule, active = well fitted curve in the direction sought with a large enough effect; inconclusive = small, poorly fitted or top-dose-only effect, or another doubt; inactive = no such curve, though single readings can be large; an effect the other way counts as inactive or inconclusive.
SMILES,TDP1 cell noCPT,HT1080NT lethal,KB-3-1 tox,KB-V1 MDR tox,HT1080 IDH1KD tx,DT40 TDP1 CPT
CCn1cc(/C=C/C(=O)Nc2ccn(Cc3c(F)c(F)cc(F)c3F)n2)cn1,11.6µM,–,–,–,–,?
CCSC(=O)N=Nc1ccc(O)cc1,11.6µM,?,–,–,–,14.6µM
Cc1ccc(S(=O)(=O)NC(C)C(=O)NC2CC2)cc1 (configuration not stated),–,–,–,–,–,–
COc1cccc(NC(=S)N2CCC(c3ccc(C)cc3)C2)c1 (configuration not stated),7.31µM,–,?,–,–,11.6µM
N=c1c(S(=O)(=O)c2ccc(Cl)cc2)cc2c(=O)n3ccccc3nc2n1C1CCCCC1,?,–,–,–,–,?
CCN1CCN(C(=O)c2ccc(Sc3ccccc3Cl)c([N+](=O)[O-])c2)CC1,?,–,–,13µM,–,?
Cc1ccc2nc(NNC(=O)c3ccc(S(=O)(=O)N4CCc5ccccc5C4)cc3)sc2c1,5.17µM,?,?,–,4.61µM,2.91µM
Cc1cc(C)cc(Nc2nc(-c3ccc(S(=O)(=O)N4CCCC4)cc3)cs2)c1,7.3µM,?,4.6µM,?,?,8.2µM
CCC(C)NC(=O)CSc1nc2n[nH]c(C)c2c(=N)n1-c1ccc(OC)cc1 (configuration not stated),18µM,–,–,–,–,16µM
Cc1ccc(S(=O)(=O)N(C)CCCC(=O)Nc2cccc3ccccc23)cc1,?,?,–,11.6µM,–,?
Cc1c(CCOC(=O)c2cc([N+](=O)[O-])cc([N+](=O)[O-])c2)sc[n+]1CC(=O)c1ccccc1,–,–,–,–,–,–
CCOC(=O)c1ccc(NC(=O)Cn2cc(C(=O)C3CC3)c3ccccc32)cc1,?,·,–,–,·,?
COc1cccc(CNC(=O)c2ccc3c(c2)nc2n3CCC(C)C2)c1OC (configuration not stated),–,·,·,·,·,–
NS(=O)(=O)c1ccc(NC(=O)c2ccc3c(c2)CCN3S(=O)(=O)c2ccccc2)cc1,10µM,–,–,?,?,23µM
COc1ccc(CCNC(=O)c2cc(-c3ccc(C)cc3O)n[nH]2)cc1OC,21µM,?,–,–,?,?
COc1ccc(C2C(C(=O)c3ccccc3)=C(C)Nc3nc4ccccc4n32)cc1OC (configuration not stated),14.6µM,–,–,–,–,?
CCOC(=O)C(=CNc1cc(C)nn1-c1ccccc1)C(=O)OCC,16.4µM,–,–,4.61µM,–,20.6µM
Cn1nc(C(=O)Nc2cc(Cl)ccc2N2CCCC2)c2ccccc2c1=O,?,–,–,–,–,?
CC(=O)OCC(=O)N1N=C(c2ccc3ccccc3c2)CC1c1ccccc1 (configuration not stated),–,–,–,?,–,–
COc1ccc2c(c1)CCc1sc(NC(=O)c3ccc(Cl)cc3)nc1-2,20.6µM,·,·,·,·,18.4µM
O=C(Nc1ccccc1)c1cccc(N2CCCS2(=O)=O)c1,–,·,–,–,·,–
CCOC(=O)c1sc(NC(=O)CSc2nc3cccnc3n2C)nc1C,–,–,–,–,–,–
COc1ccc(C(=N/O)/C(=N/O)c2ccc(OC)cc2)cc1,–,?,–,–,–,–
CCn1cc([N+](=O)[O-])c(C(=O)N2N=C(c3ccc(OC)cc3OC)CC2c2ccccc2O)n1 (configuration not stated),14.6µM,–,–,?,–,?
Cc1noc2ncnc(N3CCN(c4ccccc4F)CC3)c12,23.1µM,·,–,–,·,20.6µM
SMILES,TDP1 cell noCPT,HT1080NT lethal,KB-3-1 tox,KB-V1 MDR tox,HT1080 IDH1KD tx,DT40 TDP1 CPT
CC(=O)c1ccc(N2CCN(C(=O)/C=C/c3ccc4ccccc4n3)CC2)cc1,15µM,–,–,?,–,?
CC1CC(c2ccccc2)n2nc(NC(=O)c3ccco3)nc2N1 (configuration not stated),–,–,–,–,–,–
COc1ccccc1N1CCN(S(=O)(=O)CCNC(=O)COc2ccccc2)CC1,?,–,–,–,–,?
CC1(C)C[C@H]2C3=CCC4[C@@]5(C)CC[C@H](O[C@@H]6O[C@H](C(=O)O)[C@@H](O)[C@H](O)[C@H]6O)[C@@](C)(CO)C5CC[C@@]4(C)[C@]3(C)C[C@H](O)[C@@]2(CO)[C@@H](O)[C@@H]1O (some centres not stated),–,–,–,–,–,–
O=C(CSC1=Nc2ccccc2N=C(c2ccc(F)cc2)C1)Nc1ccc(Cl)cc1,25.9µM,·,–,–,·,20.6µM
O=C(Nc1nnc(SCc2ccc(F)cc2)s1)C1CC(=O)N(Cc2ccccc2)C1 (configuration not stated),?,–,–,21µM,–,–
COc1ccccc1OCC(=O)N(Cc1nc(-c2ccccc2)no1)C(C)C,?,–,–,?,–,–
CCC1(C)Cc2ccccc2-c2nc(NCCCO)n(C)c(=O)c21 (configuration not stated),?,–,–,–,–,?
